# Compound activity from PubChem.
# A selection: hits, their analogues and other compounds. The true share with any hit is near 22%.
# CYP2C9 inhib: blocks human cytochrome P450 2C9; CYP2C9 Supersomes, luciferin-H conversion, luminescence; 96,000 tested, 20% active; inhibition, % at 5 µM; P11712; AID 777;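 active = blocking of liver enzyme CYP2C9 beyond about 50% at 5 µM, limit read from the data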
# Target sequence (P11712 whole entry, looked up): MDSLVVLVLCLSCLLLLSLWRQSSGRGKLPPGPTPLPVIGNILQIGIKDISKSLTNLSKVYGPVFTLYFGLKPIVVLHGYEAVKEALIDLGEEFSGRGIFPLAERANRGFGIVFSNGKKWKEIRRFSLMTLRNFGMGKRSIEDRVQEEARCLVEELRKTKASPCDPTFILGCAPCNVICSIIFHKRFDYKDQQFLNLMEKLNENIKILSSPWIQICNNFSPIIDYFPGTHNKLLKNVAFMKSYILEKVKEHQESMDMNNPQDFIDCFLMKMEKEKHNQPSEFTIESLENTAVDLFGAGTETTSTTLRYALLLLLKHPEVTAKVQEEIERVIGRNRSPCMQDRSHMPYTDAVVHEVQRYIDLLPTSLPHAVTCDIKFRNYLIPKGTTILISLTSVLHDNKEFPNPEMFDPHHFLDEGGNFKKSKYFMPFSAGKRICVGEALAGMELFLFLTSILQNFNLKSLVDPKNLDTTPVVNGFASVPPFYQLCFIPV
# CYP2C9 activ: CYP2C9 (human) activation | 96,000 tested, 1.4% active | recombinant CYP2C9, luciferin-H conversion, luminescence; active compounds read high; factor 1 = untreated enzyme, 0 = blocked | activation factor at 5 µM;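 active = activation factor of 2 or more for CYP2C9 at a 5 µM dose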;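 note: 0 = sulfaphenazole-blocked wells and 1 = vehicle-only wells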
# CYP2C19 activ: cytochrome P450 2C19 (human) activation. AID 1025. recombinant CYP2C19, luciferin-H EGE luminescence; active compounds read high; 0 = fully inhibited enzyme, 1 = untreated enzyme. P33261. 96,000 tested, under 10 active. activation factor at 5 µM;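 active = activation factor of at least 2 at 5 µM in the primary screen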;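 note: 0 = wells with 2.5 mM tranylcypromine and 1 = vehicle-only wells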
# CYP2C19 inhib: blocks human cytochrome P450 2C19; CYP2C19 Supersomes, luciferin-H EGE luminescence, 30 min; inhibition, % at 5 µM; 96,000 tested, 21% active; AID 778;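 active = CYP2C19 inhibition above a set limit at 5 µM in the primary screen, cut at about 50% in these data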;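 note: plate controls were negative control wells for no effect and 2.5 mM tranylcypromine positive control for full effect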
# Measles CPE: protection of cells from measles virus. Measles virus-infected cells, CPE protection, absorbance. 140,000 tested, 1.5% active. protection (pct of control), % at 4 µM. AID 841; in the data active = protection mostly above about 24%, no sharp cut-off; inactive = mostly below about 26%
# Active calls of the source: *; . = no result given.
SMILES,CYP2C9 inhib,CYP2C9 activ,CYP2C19 activ,CYP2C19 inhib,Measles CPE
O=C(CN1CCCC1)N/N=C/c1ccc(-c2cccc(Cl)c2)o1,-1,1,1.1,-10,1
C=CCn1c(O)c(N=NC(=S)Nc2cccc(C)c2)c2ccccc21,.,.,.,.,4
CCOC(=O)C1CCCN(S(=O)(=O)c2ccccc2)C1 (configuration not stated),5,0.9,0.7,33,8
O=C(COC(=O)c1cccnc1Nc1cccc(C(F)(F)F)c1)NCc1ccc2c(c1)OCO2,-2,1,1.1,-8,5
Nn1cc(-c2ccccc2)nc1SCC(=O)N1CCN(S(=O)(=O)c2ccc(Cl)cc2)CC1,12,0.9,0.9,6,23*
CCOC(=O)CSC1=Nc2ccccc2C2=NC(CC(=O)NCc3cccs3)C(=O)N12 (configuration not stated),65*,0.4,0.9,8,8
O=S(=O)(N/N=C/c1ccc2c(c1)OCCO2)c1ccc(Cl)cc1,71*,0.3,0.7,32,1
Clc1ccc2oc(-c3cccnc3NCc3ccccc3)nc2c1,21,0.8,1.1,-13,14
O=C(Nc1ccc2c(c1)OCCO2)C1CCN(S(=O)(=O)c2ccc3c(c2)OCCO3)CC1,-73,1.7,0.8,16,6
CCN(CC(=O)N1CCOCC1)S(=O)(=O)c1ccc(C)cc1,-53,1.5,0.6,37,17
COc1cccc(C2=NOC(C(=O)NCc3cccs3)C2)c1 (configuration not stated),68*,0.3,0.5,54*,6
CCOC(=O)C1CCN(Cc2nc3ccccc3c(=O)n2-c2ccc(F)cc2)CC1,68*,0.3,0.9,13,3
O=C(COC(=O)c1cccnc1Cl)NCc1ccc2c(c1)OCO2,.,.,.,.,33*
Cc1sc(NC(=O)CN2CCOCC2)nc1-c1ccc2c(c1)CCN2S(=O)(=O)c1ccccc1,14,0.9,0.9,7,2
CCc1nc(SC)[nH]c(=O)c1C,16,0.8,0,95*,13
Cc1cc(=O)[nH]c(SCC(=O)NCCc2ccccc2)n1,44,0.6,0.6,37,10
CCn1cnc2sc(C)c(C)c2c1=O,12,0.9,0.9,12,9
O=C(N/N=C/c1ccc(OC(=O)c2ccccc2)cc1)c1ccc(CN2CCOCC2)cc1,59*,0.4,0.9,15,8
O=C(Nc1ccccc1C(=O)N1CCN(Cc2ccccc2)CC1)c1ccccn1,67*,0.3,0.1,85*,7
Cc1cccc(Cn2c(=O)n(Cc3ccco3)c(=O)c3ccccc32)c1,62*,0.4,0.9,9,17
Cc1ccccc1NC(=S)NCCC(c1ccccc1)c1ccccc1,64*,0.4,0.4,63*,6
CCCCN1C(=O)c2ccc(C(=O)Nc3c(N)n(CCCC)c(=O)n(C)c3=O)cc2C1=O,56*,0.4,0.9,8,33
CNC(=O)CSc1nnc(-c2cccs2)o1,4,1,1.1,-7,16
C/C(CC1CC(COCC(C)C)OC1=O)=N\Nc1nc(-c2ccccc2)cs1 (configuration not stated),72*,0.3,0.1,89*,12
CNC(=O)CSc1nnc(COc2ccc(Cl)cc2)n1CCOC,22,0.8,0.9,8,28
SMILES,CYP2C9 inhib,CYP2C9 activ,CYP2C19 activ,CYP2C19 inhib,Measles CPE
c1ccc(CN2CCC(Nc3nc(-c4ccccc4)nc4ccccc34)CC2)cc1,86*,0.1,0.4,61*,8
CCOC(=O)C1=C(C)NC(=O)NC1c1ccc(OCC(=O)Nc2ccccc2)c(OC)c1 (configuration not stated),91*,0.1,0.3,70*,8
O=C(Nc1nc(-c2ccco2)c(-c2ccco2)s1)C1CCC1,.,.,.,.,9
COc1ccccc1NC(=S)NNC(=O)c1ccc(O)cc1,3,1,0.8,22,19
O=S(=O)(c1ccc(Cl)cc1)n1ccc(-c2cccc(OCc3c(F)cccc3Cl)c2)n1,60*,0.4,0.8,23,29
CCOc1cc(CNn2nnnc2N)cc(Cl)c1OCC(=O)NC(C)(C)C,29,0.7,0.1,91*,6
COc1ccccc1C(=O)O/N=C(\N)c1ccc(Cl)cc1,-199,3*,1,0,2
COc1ccc(CN(C(=O)CN2C(=O)C(C)Oc3ccccc32)C2CCCC2)c(OC)c1 (configuration not stated),88*,0.1,0.2,81*,14
O=C(C1CCCCN1S(=O)(=O)c1ccccc1)N1CCN(C(c2ccccc2)c2ccccc2)CC1 (configuration not stated),39,0.6,0.8,23,25
CC(=O)Nc1ccc(N2C(=O)CC(N3CCN(Cc4ccc5c(c4)OCO5)CC3)C2=O)cc1 (configuration not stated),.,.,.,.,10
CCCCNC(=O)c1ccc2c(OCC)n(CCCC)nc2c1,2,1,0.9,13,4
CC(C)CC(=O)c1c[nH]c(C(=O)NCCCN2CCOCC2)c1,-9,1.1,1.2,-17,3
COc1ccc(/C=N/NC(=O)c2[nH]ncc2Br)c(OC)c1,-105,2*,0.6,36,22
O=C(NNCC(O)COc1ccccc1)c1ccccc1 (configuration not stated),.,.,.,.,49*
CC(C)(C)n1nnnc1C(c1ccccc1F)N(Cc1ccco1)CC1CCCO1 (configuration not stated),71*,0.3,0.7,30,25
O=C(Nc1ccc2c(c1)OCO2)C1CCCN(S(=O)(=O)c2cccs2)C1 (configuration not stated),68*,0.3,0.5,53*,22
CCCCNS(=O)(=O)c1ccc2nc(SCC(=O)Nc3ccccc3Cl)[nH]c2c1,.,.,.,.,37
Cc1cc(C)nc(NS(=O)(=O)c2ccc(N/C=C\C(=O)c3ccc(Cl)cc3)cc2)n1,31,0.7,1,-3,4
CCc1ccc(/C=C2\Oc3cc(OC(=O)N4CCOCC4)ccc3C2=O)cc1,.,.,.,.,8
O=C(COC(=O)c1cc(S(=O)(=O)N2CCc3ccccc3C2)ccc1Cl)NCc1ccco1,66*,0.3,0.6,40,10
O=C1CC(SC(=NCc2ccc3c(c2)OCO3)Nc2ccccc2)C(=O)N1c1ccccc1 (configuration not stated),31,0.7,0.8,23,11
CC(=O)Nc1ccc(OC(=O)c2cccnc2)cc1,-14,1.1,1.1,-11,11
COc1cc(C)nc(N2CCCC(C(=O)Nc3cc(Cl)ccc3OC)C2)n1 (configuration not stated),-15,1.1,0.2,84*,6
O=C1c2ccccc2CN1CCNS(=O)(=O)c1ccc(Cl)cc1,-3,1,0.6,40,5
CCn1c(=O)cc(OCC(=O)N(C)c2ccccc2F)c2ccccc21,32,0.7,0.9,13,11
SMILES,CYP2C9 inhib,CYP2C9 activ,CYP2C19 activ,CYP2C19 inhib,Measles CPE
CCOc1cc(CNc2cccc3ccccc23)cc(Br)c1OCC(=O)NC(C)(C)C,70*,0.3,0.3,65*,4
CC1Cc2ccccc2N1C(=O)Cn1nnc(-c2ccccc2NC(=O)C2CCC2)n1 (configuration not stated),.,.,.,.,9
CN(Cc1ccccc1)C(=O)CCn1c(=O)oc2ccccc21,-4,1,0.1,93*,21
CCO/C=N/c1c(C#N)c2c(c(=S)n1C)COC(C)(C)C2,49,0.5,0.3,66*,5
O=C(NCc1ccc(F)cc1)C1CCCN(S(=O)(=O)c2cccnc2)C1 (configuration not stated),28,0.7,0.8,19,6
CC(C)Cn1c(-c2cccs2)nc2ccccc21,-1,1,0.7,31,3
